{"source": "PubChem BioAssay AID588493", "about": "(Sanford-Burnham Center for Chemical Genomics, 2011)", "note": "Hit rate of the full screen: of about 360,000 compounds, about 2,100 (0.58%) were called active. This is one part of a sample in which actives are shown more often than they occur. Values without a mark were called inactive.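 Rule for the calls: active = inhibition at 20 µM, scaled to each plate's controls, above about 33% (limit read from the data); inactive = the rest.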"}
{"molecular_target": "26S proteasome non-ATPase regulatory subunit 14 (Homo sapiens) (UniProt O00487)", "sequence (O00487 whole entry, looked up)": "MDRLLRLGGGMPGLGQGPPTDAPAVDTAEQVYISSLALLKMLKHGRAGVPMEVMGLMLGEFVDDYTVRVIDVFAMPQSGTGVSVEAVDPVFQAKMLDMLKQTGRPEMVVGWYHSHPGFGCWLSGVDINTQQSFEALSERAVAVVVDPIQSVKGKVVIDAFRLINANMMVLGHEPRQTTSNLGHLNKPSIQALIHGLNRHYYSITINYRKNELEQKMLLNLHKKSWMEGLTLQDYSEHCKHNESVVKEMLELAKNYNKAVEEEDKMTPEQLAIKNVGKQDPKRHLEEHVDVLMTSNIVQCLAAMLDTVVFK", "assay": "Rpn11 (PSMD14) deubiquitinase inhibitors, primary screen, biochemical, fluorescence polarization, uHTS (AID 588493)", "details": "human 26S proteasome, Ub4-pepOG fluorescence polarization, at 20 µM, stronger effect = higher value"}
{"smiles": "Cn1c(O)c(C(=Nc2ccc(F)cc2)c2ccccc2)c(=O)n(C)c1=O", "inhibition": "-3.9%"}
{"smiles": "Cn1c(C(=O)N2CCC(C(=O)N3CCC4(CC3)OCCO4)CC2)cc2sccc21", "inhibition": "3.9%"}
{"smiles": "COC(=O)C1=C(c2ccc(F)cc2OCc2ccccc2)C[C@@H]2CC[C@H]1N2C(=O)NCc1ccc(Cl)cc1", "inhibition": "7.7% [20S core pre-blocked with epoxomicin]"}
{"smiles": "O=c1[nH]c(=O)n(Cc2ccccc2)c(O)c1/C=N/Nc1c(F)c(F)c(F)c(F)c1F", "inhibition": "41.6% (active)"}
{"smiles": "COc1ccc(C2C=C(C)Oc3c2c(=O)oc2ccccc32)cc1OC", "note": "(stereo not given)", "inhibition": "6% [20S core pre-blocked with epoxomicin]"}
{"smiles": "Fc1cccc(F)c1CN1CCN(Cc2c(F)cccc2F)CC1", "inhibition": "-4.8%"}
{"smiles": "CCN1C(=O)C(=Cc2c(C)n(CC(=O)NCC3CCCO3)c3ccccc23)C(=O)N(CC)C1=S", "note": "(stereo not given)", "inhibition": "62% (active)"}
{"smiles": "COc1ccc(C2NCc3ccc4c(c3-n3cccc32)OCO4)cc1OC", "note": "(stereo not given)", "inhibition": "7.6%"}
{"smiles": "O=C(C1CC(=O)N(C2CCCC2)C1)N1CCC2(CC1)OCCO2", "note": "(stereo not given)", "inhibition": "3.4%"}
{"smiles": "O=C(N/N=C/c1c(O)n(Cc2ccccc2)c(=O)[nH]c1=O)c1ccccc1", "inhibition": "-6.7%"}
{"smiles": "CN(C)C(=O)Oc1ccc2c(c1)O/C(=C\\c1ccccc1)C2=O", "inhibition": "5.7%"}
{"smiles": "Cc1cccc(N2C(=O)NC(=O)/C(=C\\c3cnn(-c4ccccc4)c3)C2=O)c1", "inhibition": "119% (active)"}
{"smiles": "CCc1cccc2c(C#N)cn(CC(=O)N3CCOCC3)c12", "inhibition": "-6.2%"}
{"smiles": "c1cc2c(c(NC3=NCCCS3)c1)CCCC2", "inhibition": "3.9%"}
{"smiles": "O=c1[nH]c(=O)n(CCc2ccccc2)c(O)c1/C=N/N1CCOCC1", "inhibition": "5.5%"}
